# Source: PubChem
# VDR inhibitor = vitamin D3 receptor (human) inhibition; P11473; VDR-SRC2-3 peptide fluorescence polarization, 2 h; Potency, µM, for inactives: max response, negative = inhibition, actives largely listed as inhibitors; 400,000 tested, 0.93% active; also: % is scaled to controls: 0 for no effect and ±100 for the full control effect
#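 Two reagent solutions held at 4 deg C in the dark were dispensed, compounds pinned at 23 nl, and the mixture incubated 2 h at room temperature. Read-out: fluorescence polarization of VDR–SRC2-3 peptide binding.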
# Tb PFK inh = inhibitors of T. brucei phosphofructokinase; Potency, µM (doses to about 57.5 µM), for the others: at the highest dose activity, negative = inhibition, hits mostly inhibitors; T. brucei PFK, ADP-Glo luminescence; 330,000 tested, 0.17% active;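 also: 0% = uninhibited 1x PFK enzyme wells and -100% = no-enzyme wells; nearly all actives have a fitted effect of over 60% in size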
#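 Activity is normalized to no-enzyme wells (full inhibition) and 1.25 nM enzyme wells (no inhibition). Reaction: 0.5 mM F6P, 0.1 mM ATP, 45 min RT, ADP-Glo luminescence; concentration-response curves fitted and classed by quality.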
# BRCA1 expr up = BRCA1 expression activation | MCF7-BRCA1-FFLuc reporter, luminescence, 48 h; response scale: scaled: vehicle 0%, 10 µM genistein 100% | Potency, µM (series often up to 46.1 µM), inactives show at the top dose activation, actives largely listed as activators | 380,000 tested, 1.1% active; also: nearly all actives have a fitted effect of over 80% in size
#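 MCF7-BRCA1-FFLuc, 2000 cells/well; 2 h attach, 37 °C/5% CO2; compound 48 h; luciferase substrate 15 min; luminescence end-point. Norm. to genistein 10 microM max activation and DMSO; concentration-response curves fitted.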
# PLK1 PBD inh = inhibitors of human PLK1 polo-box domain binding | Potency, µM, inactives show max response, negative = inhibition, usual class: inhibitors | 360,000 tested, 2.8% active | Plk1 PBD binding of FITC phosphopeptide, fluorescence polarization | P53350; also: series mostly up to about 57 µM; % is scaled to controls: 0 for no effect and ±100 for the full control effect; nearly all actives have a fitted effect of over 65% in size
# Target sequence (P53350 whole entry, looked up, the tested form may be a part): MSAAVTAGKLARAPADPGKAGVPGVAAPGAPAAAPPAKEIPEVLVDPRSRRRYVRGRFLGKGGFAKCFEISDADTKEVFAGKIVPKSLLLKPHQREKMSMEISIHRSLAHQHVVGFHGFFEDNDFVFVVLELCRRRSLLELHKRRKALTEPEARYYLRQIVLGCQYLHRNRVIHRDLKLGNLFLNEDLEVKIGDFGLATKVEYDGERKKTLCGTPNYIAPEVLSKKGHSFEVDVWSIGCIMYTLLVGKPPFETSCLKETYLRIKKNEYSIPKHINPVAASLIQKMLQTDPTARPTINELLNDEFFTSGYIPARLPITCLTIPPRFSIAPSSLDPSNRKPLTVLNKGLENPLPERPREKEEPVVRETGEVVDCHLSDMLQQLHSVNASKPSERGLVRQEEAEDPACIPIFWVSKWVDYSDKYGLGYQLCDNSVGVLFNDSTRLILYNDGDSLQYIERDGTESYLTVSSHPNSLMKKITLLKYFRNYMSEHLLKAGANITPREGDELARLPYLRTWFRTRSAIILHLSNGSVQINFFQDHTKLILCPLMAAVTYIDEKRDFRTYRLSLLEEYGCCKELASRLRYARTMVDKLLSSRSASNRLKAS
# The depositor's hits bear a star; ? = inconclusive; nt = no result given. Shown are actives, neighbours in structure and some others; about 3.9% of the full set was active somewhere. Calls follow the shape of the dose curve; as a rule, active = well fitted curve in the direction sought with a large enough effect; inconclusive = small, poorly fitted or top-dose-only effect, or another doubt; inactive = no such curve, though single readings can be large; an effect the other way counts as inactive or inconclusive. Potency is read from the fitted curve at half-maximal effect.
SMILES,VDR inhibitor,Tb PFK inh,BRCA1 expr up,PLK1 PBD inh
Cc1ccc(C(=O)n2nc(C)c(S(=O)(=O)N3CCOCC3)c2C)cc1C,-4%,nt,7%,nt
C1=Nc2ccccc2CN1c1ccccc1,13%,-20%,7.1µM*,8%
Cc1ccc(Nc2ccccc2)cc1,7%,-13%,-50%,0%
O=C(CSc1nc2nc(-c3cccs3)cc(C(F)(F)F)c2c(=O)[nH]1)Nc1ccc(F)c(F)c1,-5%,-4%,-79%,7.5µM*
COc1cc(OC)c(NS(=O)(=O)c2c(C(=O)N3CCCCCC3)c(C)n(C)c2C)cc1Cl,-7%,nt,nt,nt
CCCc1nn2c(=O)cc(COc3ccc(NC(=O)c4ccco4)cc3)nc2s1,-25%,1%,11%,21µM*
COc1ccccc1OCC(=O)Nc1c(C(=O)c2ccc(F)cc2)oc2ccccc12,20%,nt,8%,nt
CCCNC(=O)C[C@@H]1CC[C@H]2NC[C@H](O)COC[C@@H]2O1,nt,nt,nt,1%
COCCc1nn2c(=O)cc(COC(=O)COc3ccc(F)cc3)nc2s1,-9%,nt,nt,nt
COc1ccc(CC(=O)c2ccc(O)cc2O)cc1,5%,1%,?,-4%
Cn1cnc(S(=O)(=O)N2CCC(C(=O)Nc3ccc(Cl)c(C(F)(F)F)c3)CC2)c1,9%,nt,nt,nt
COc1cc(C=O)ccc1Oc1nc(Nc2ccc(F)cc2F)nc(N2CCOCC2)n1,-24%,?,-48%,21µM*
CCCC[C@H](CC)CN=C(N)NC(N)=NCCCCCCN=C(N)NC(N)=NC[C@@H](CC)CCCC,36%,nt,nt,nt
O=C(COc1ccccc1C(=O)Nc1ccccc1)Nc1ccccc1Cl,nt,nt,-51%,nt
Cc1ccccc1OCC(=O)Nc1ccc2c(c1)C(=O)c1ccccc1C2=O,-16%,1%,5µM*,-10%
C=CCNC(=S)Nc1ccc(C(N)=O)cc1,-13%,-3%,-12%,-9%
COC(=O)Cn1c(Cc2ccccc2)nc2ccccc21,-19%,-3%,0%,6µM*
O=C1/C(=C\c2cccc([N+](=O)[O-])c2O)SC(=S)N1Cc1ccccc1,?,?,-24%,17µM*
Cc1ccc(C(=O)NC(=S)NCC2CCCO2)cc1 (centres undefined),5%,3%,10µM*,-1%
COC(=O)[C@@]1(C)[C@H]2C(=O)N(Cc3ccccc3)C(=O)[C@H]2[C@H]2CN=C(SC)N21,-14%,-3%,23%,-20%
CC(=O)Nc1ccc(SC[C@H](Cc2ccccc2)N2CCN(CC(C)C)CCC2=O)cc1,-9%,-19%,7%,34µM*
COC(=O)CC1C(=O)NCCN1C(=O)c1ccc2oc(C(C)C)nc2c1 (centres undefined),?,2%,-3%,30µM*
CN(CCCNC(=O)C1CCN(S(=O)(=O)c2cccc3nsnc23)CC1)Cc1ccccc1,9%,-5%,-5%,-4%
CCCCC(=O)Nc1cc(NC(=O)CC)ccc1Cl,-12%,-2%,0%,-2%
CCOC(=O)c1c(C)[nH]c(C(=O)OCc2ccccc2F)c1C,-19%,2%,?,1%
SMILES,VDR inhibitor,Tb PFK inh,BRCA1 expr up,PLK1 PBD inh
O=C(Nc1ccc2c(c1)OCO2)Nc1ccc(Br)cn1,-2%,-6%,2.8µM*,-3%
O=C(Nc1cc(C(F)(F)F)cc(C(F)(F)F)c1)c1cc(Cl)ccc1O,3%,nt,nt,nt
COc1ccc(-c2nc3sc(CCNC(=O)c4cccc(C(F)(F)F)c4)c(C)n3n2)cc1,7%,nt,6.3µM*,nt
Cc1oc2ncn(C)c(=O)c2c1C(=O)Nc1ccccn1,-22%,nt,-19%,nt
COc1cc2cccc(OC)c(=O)c2c(O)c1OC,-15%,9%,10µM*,-4%
CCN(CC)CCCNC(=O)C1CCC(CNS(=O)(=O)c2c(C)cc(C)cc2C)CC1 (centres undefined),12%,0%,-8%,5%
COc1ccc(NC(=O)c2cnn(-c3ccc(C)cc3)c2-n2cccc2)cc1Cl,7%,nt,nt,nt
Oc1c(Cl)cc(CN2CCOCC2)c2cccnc12,?,?,-53%,?
CC(Cc1ccccc1)NC(=O)c1cc2ccccc2o1 (centres undefined),-6%,1%,7.1µM*,0%
Cn1c(Nc2ccccc2)nc2ccccc21,-2%,3%,40%,-1%
S=c1nccc(-c2cccs2)[nH]1,?,0%,-12%,12µM*
COc1ccc(NC(=O)c2ccccc2)c([N+](=O)[O-])c1,-6%,1%,7.9µM*,-1%
O=C(COC(=O)c1ccccc1Oc1ccccc1)Nc1ccc(Br)cc1,nt,nt,0%,nt
COc1ccc(NC(=S)Nc2ccc(OC(F)F)cc2)cn1,7%,1%,-12%,-18%
N#Cc1c(-c2ccc(Cl)cc2)cc(-c2ccccc2)nc1SCC(=O)O,?,0%,0%,?
CSCC[C@H](NC(=O)COc1cc2c(c3oc(=O)c(C)c(C)c13)CCC(C)(C)O2)C(=O)O,-21%,7%,-11%,30µM*
CCOc1ccc(NC(=O)c2nccnc2CO)cc1,-2%,8%,5.6µM*,-8%
CC(C)CC(C(=O)O)N1C(=O)C2C3CC(C2C1=O)C1C(c2ccccc2)c2sc(=O)[nH]c2SC31 (centres undefined),?,2%,-3%,17µM*
COc1ccc(/C=N/n2cnn(Cc3ccccc3Cl)c2=S)cc1OC,-8%,-6%,-6%,24µM*
O=C(Nc1ccc(O)c2c(=O)cc(-c3cccc(Cl)c3)oc12)c1ccccc1Cl,1%,-2%,-26%,-5%
CC(OC(=O)Nc1ccccc1)C(=O)OC1CCCCC1 (centres undefined),-12%,nt,21%,-12%
O=C(CCSCc1ccccc1F)N1CCN(c2ccccn2)CC1,-4%,0%,10µM*,-5%
Fc1ccc(C2=CC(c3ccco3)n3ncnc3N2)cc1 (centres undefined),-21%,-4%,-67%,-26%
COC(=O)[C@@]1(Cc2ccc(OC)cc2)[C@H]2c3cc(C(=O)N(C)C)n(C[C@H](O)CO)c3C[C@H]2CN1C(=O)c1ccccc1,5%,-4%,78%,-14%
C[C@H](CO)N1C[C@H](C)[C@@H](CN(C)C(=O)Oc2ccccc2)OCc2cn(nn2)CCCC1=O,nt,nt,-7%,-17%
Oc1ccc(CN2CCN(Cc3ccccc3)CC2)c2cccnc12,22%,-3%,-82%,?
COc1ccc(S(=O)(=O)Nc2c(F)cccc2F)cc1,?,-1%,0%,30µM*
CCc1cc(C(=O)N2CCc3c([nH]c4ccccc34)C2c2ccc(OC)cc2F)no1 (centres undefined),-16%,-1%,8%,24µM*
Oc1ccc(-c2csc(Nc3ncccn3)n2)c(O)c1,-2%,8%,4.5µM*,-5%
